The values that follow come from PubChem BioAssay (Tox21).

Assay [1] is described as follows: qHTS RealTime-Glo MT Cell Viability Assay in HEK293 cells - 0 hour (AID 1224880). Also: nearly all actives have a fitted effect of over 45% in size. Also: potency is read from the fitted curve at half-maximal effect. The procedure, abridged: (§1)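 600 HEK293 cells per well, dispensed already mixed with RealTime-Glo MT reagents. Compound dosing came 5 h later. The same wells were read for luminescence at 0, 8, 16, 24, 32 and 40 h of exposure at 37 C.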
Assay [2] can be described thus: A CellTox Green Cytotoxicity Assay to monitor cytotoxicity in HEK293 cells - 32 hour (AID 1224881). Also: nearly all actives have a fitted effect of over 40% in size. Also: potency is read from the fitted curve at half-maximal effect. The procedure, abridged:
(§2)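 Dead-cell fluorescence measured kinetically: asymmetric cyanine dye, HEK293, 600 cells/well, 5 h settle, 23 nL cpd/DMSO, 37 C, reads 0–40 h every 8 h.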

A short description of assay [3]: A CellTox Green Cytotoxicity Assay to monitor cytotoxicity in HepG2 cells - 0 hour (AID 1224882). Also: nearly all actives have a fitted effect of over 35% in size. The procedure, abridged: (§3)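 First, HepG2 cells (600/well) mixed with reagent were plated; second, after 5 h at 37 C they received compounds via pintool; third, fluorescence was measured at 0 h through 40 h at 8 h intervals.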
Assay [4] is described as follows: A CellTox Green Cytotoxicity Assay to monitor cytotoxicity in HepG2 cells - 32 hour (AID 1224883). Also: nearly all actives have a fitted effect of over 50% in size. Also: potency is read from the fitted curve at half-maximal effect. In outline: as §3
Assay [5] is described as follows: A CellTox Green Cytotoxicity Assay to monitor cytotoxicity in HEK293 cells - 8 hour (AID 1224884). Also: nearly all actives have a fitted effect of over 35% in size. Also: potency is read from the fitted curve at half-maximal effect. In outline:
as §2

A short description of assay [6]: qHTS RealTime-Glo MT Cell Viability Assay in HepG2 cells - 16 hour (AID 1224885). Also: nearly all actives have a fitted effect of over 50% in size. Also: potency is read from the fitted curve at half-maximal effect. In outline:
(§4)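 Compound treatment began 5 h after plating HepG2 cells (600/well) with NanoLuc luciferase and prosubstrate. Plates stayed at 37 C for 40 h; luminescence was captured at six time points, 0 h through 40 h.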

A short description of assay [7]: qHTS RealTime-Glo MT Cell Viability Assay in HEK293 cells - 24 hour (AID 1224886). Also: nearly all actives have a fitted effect of over 50% in size. Also: potency is read from the fitted curve at half-maximal effect. In outline: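 Quantitative high-throughput screen of the Tox21 10K library in HEK293: cells and RealTime-Glo reagents plated together, compound added at 5 h, luminescence monitored through 40 h at 37 C.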
Assay [8] in a line: qHTS RealTime-Glo MT Cell Viability Assay in HEK293 cells - 8 hour (AID 1224887). Also: nearly all actives have a fitted effect of over 50% in size. Also: potency is read from the fitted curve at half-maximal effect. The procedure, abridged: as §1
Assay [9] is described as follows: A CellTox Green Cytotoxicity Assay to monitor cytotoxicity in HEK293 cells - 16 hour (AID 1224888). Also: nearly all actives have a fitted effect of over 35% in size. In outline: as §2
Assay [10] is described as follows: qHTS RealTime-Glo MT Cell Viability Assay in HepG2 cells - 0 hour (AID 1224889). Also: nearly all actives have a fitted effect of over 50% in size. Also: potency is read from the fitted curve at half-maximal effect. In outline:
as §4

Where “and” joins values, the source holds several entries; their conditions need not be identical. Equal values may be shown once. Results filed as inconclusive are left out. The source holds several records for some structures; these can differ, active in one and inactive in another. Calls of active or inactive are those of the source. Calls follow the shape of the dose curve; as a rule, active = well fitted curve in the direction sought with a large enough effect in the repeat runs; inconclusive = weak or mixed curves; inactive = no such curve, though single readings can be large; an effect the other way counts as inactive or inconclusive.

Consider `Cc1cccc(C(=O)O)c1`, for which the Potency entry in [1], in [2], in [3], in [4], in assay [5] and in [6] was “inactive” each time. In addition, the Potency entry in assay [7], in assay [8], in assay [9] and in assay [10] was “inactive” throughout.
With `C/C=C/C(=O)O`, the Potency result in assay [1], in assay [2], in assay [3], in assay [4], in [5] and in assay [6] was “inactive” throughout. Besides, the Potency result in assay [7], in [8], in assay [9] and in [10] was “inactive” throughout.
`COC(=O)C1=C(C)NC(C)=C(C(=O)OCCN(C)Cc2ccccc2)C1c1cccc([N+](=O)[O-])c1` (stereo not given): the Potency is 5.46 µM (active) and 6.01 µM (active) in [1]; 48.7 µM (active) and inactive in assay [4]; 24.4 µM (active) and 10.7 µM (active) in assay [6]; 21.7 µM (active) and 19 µM (active) in [7]; 24.4 µM (active) and 19 µM (active) in [8]; 6.13 µM (active) and 3.38 µM (active) in assay [10]. Moreover, the Potency result in assay [2], in assay [3], in [5] and in assay [9] was “inactive” throughout.
Take `O=C(Nc1ccc([N+](=O)[O-])cc1Cl)c1cc(Cl)ccc1O`: the Potency entry in assay [1], in [3], in assay [5], in assay [6], in assay [8] and in [9] was “inactive” in each case. Further, the Potency entry in assay [10] is “inactive”. Moreover, the Potency was 38.9 µM (active) in assay [2]; 4.9 µM (active) and 2.93 µM (active) in assay [4]; 5.49 µM (active) and 1.04 µM (active) in assay [7].
Regarding `CN(C)C(=N)N=C(N)N`, the Potency result in [1], in assay [2], in [3], in assay [4], in [5] and in assay [6] was “inactive” in each case. The Potency entry in assay [7], in [8], in [9] and in [10] was “inactive” in each case.
Consider `CC1=CCC(C(C)(C)O)CC1` (stereo not given), for which the Potency entry in [1], in [2], in assay [3], in [6], in assay [7] and in assay [8] was “inactive” each time. Moreover, the Potency entry in assay [9] and in assay [10] was “inactive” in each case. Also, the Potency result was “inactive and 21.9 µM (active)” in assay [4]; “inactive and 17.4 µM (active)” in assay [5].
With `CC(C(=O)O)c1cccc(C(=O)c2ccccc2)c1` (stereo not given), the Potency result in assay [1], in assay [2], in [3], in assay [4], in assay [5] and in assay [6] was “inactive” each time. In addition, the Potency entry in assay [7], in assay [8], in [9] and in assay [10] was “inactive” each time.
On to `Cc1c(C(N)=O)cc([N+](=O)[O-])cc1[N+](=O)[O-]`, for which the Potency result in [1], in assay [2], in assay [3], in assay [4], in assay [5] and in assay [6] was “inactive” in each case. Besides, the Potency entry in assay [7], in assay [8], in assay [9] and in assay [10] was “inactive” throughout.
On to `O=C(COc1ccc(Cl)cc1)N1CCN(Cc2ccc3c(c2)OCO3)CC1`, for which the Potency entry in [1], in [2], in assay [3], in [4], in assay [5] and in assay [6] was “inactive” throughout. The Potency entry in assay [9] and in assay [10] was “inactive” in each case. Moreover, the Potency is 38.9 µM (active) in [7]; 38.9 µM (active) and inactive in assay [8].
With `CCOC(=O)C(C#N)=C(c1ccccc1)c1ccccc1`, the Potency entry in assay [1], in assay [2], in assay [3], in assay [4], in [5] and in [6] was “inactive” throughout. For the same compound, the Potency result in assay [7], in assay [8], in [9] and in assay [10] was “inactive” in each case.
Regarding `CC(C)OC=O`, the Potency result in assay [1], in [2], in [3], in assay [4], in assay [5] and in assay [6] was “inactive” throughout. The Potency entry in [7], in assay [8], in assay [9] and in assay [10] was “inactive” each time.
On to `O=C(O)c1ccccc1Nc1cccc(C(F)(F)F)c1`, for which the Potency entry in [1], in assay [2], in assay [3], in [4], in assay [5] and in assay [6] was “inactive” in each case. Besides, the Potency result in assay [7], in assay [8], in [9] and in assay [10] was “inactive” throughout.
As to `OC[C@H]1O[C@@H]2O[C@H]3[C@H](O)[C@@H](O)[C@@H](O[C@H]4[C@H](O)[C@@H](O)[C@@H](O[C@H]5[C@H](O)[C@@H](O)[C@@H](O[C@H]6[C@H](O)[C@@H](O)[C@@H](O[C@H]7[C@H](O)[C@@H](O)[C@@H](O[C@H]8[C@H](O)[C@@H](O)[C@@H](O[C@H]1[C@H](O)[C@H]2O)O[C@@H]8CO)O[C@@H]7CO)O[C@@H]6CO)O[C@@H]5CO)O[C@@H]4CO)O[C@@H]3CO`, the Potency entry in assay [1], in assay [2], in assay [3], in assay [4], in [5] and in assay [6] was “inactive” throughout. Also, the Potency entry in [7], in assay [8], in [9] and in [10] was “inactive” each time.
Turning to `C=C(C)C(=O)OCCOC(=O)C(=C)C`, the Potency result in [1], in assay [2], in assay [3], in assay [4], in assay [5] and in assay [6] was “inactive” throughout. The Potency result in assay [7], in assay [8], in assay [9] and in [10] was “inactive” throughout.
As to `CCCCC(CC)COCC1CO1` (stereo not given), the Potency result in [1], in assay [2], in assay [3], in [4], in assay [5] and in assay [6] was “inactive” each time. The Potency entry in assay [7], in [8], in assay [9] and in assay [10] was “inactive” throughout.
For `O=CCc1ccccc1`, the Potency result in assay [1], in assay [2], in assay [3], in assay [4], in assay [5] and in assay [6] was “inactive” in each case. The Potency entry in assay [7], in assay [8], in assay [9] and in [10] was “inactive” each time.
Turning to `O=P(O)(O)O`, the Potency result in [1], in assay [2], in assay [3], in assay [4], in [5] and in [6] was “inactive” in each case. The Potency entry in [7], in [8], in assay [9] and in [10] was “inactive” throughout.
Turning to `COC(=O)Nc1nc2ccc(S(=O)c3ccccc3)cc2[nH]1` (stereo not given), the Potency result in assay [1], in [2], in assay [3], in [5], in assay [6] and in assay [9] was “inactive” in each case. For the same compound, the Potency result in assay [10] was “inactive”. Also, the Potency result in [4] is “inactive and 952 nM (active)”; in assay [7], 0.952 µM (active); in assay [8], “inactive and 1.69 µM (active)”.
